The subject of test [1] is Plasmodium falciparum Sir2 (PF13_0152, Sir2A). Put plainly: pfSir2 binders on small-molecule microarrays, primary screen, biochemical, small-molecule microarray, 635 nm fluorescence (AID 1098).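 Also: score merges spot fluorescence intensity with its signal-to-noise ratio.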 To be noted: small-molecule microarray binding, fluorescence 635 nm; higher = more signal.
The nature of test [2]: small-molecule microarray binders of probe aDKK1, primary screen, biochemical, biotinylated probe, 635/667 nm fluorescence (AID 1099).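 Also: score merges 667nm spot fluorescence with signal to noise across triplicate slides.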 To be noted: higher = more signal.
A short description of test [3]: small-molecule microarray binders of probe aCHRDL2, primary screen, biochemical, biotinylated probe, 635/667 nm fluorescence (AID 1100). To be noted: higher = more signal.
A short description of test [4]: splicing luciferase reporter signal modulators, primary screen, spliceosome inhibition project, cell-based, HEK293, splice +/- reporter (AID 1101).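 Also: HEK293 cells carrying a splicing-competent luciferase reporter gene; test concentration not given here.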 Particulars: luminescence, 24 h, higher = more signal, called active from +8 up or from −8 down.
Test [5] has as its target Fibroblast growth factor 10 (Homo sapiens) (UniProt O15520). The experiment in a line: FGF10 binders on small-molecule microarrays, primary screen, biochemical, small-molecule microarray, 635 nm fluorescence (AID 1102). Particulars: FGF10 binding, fluorescence 635 nm, higher = more signal.
Test [6] concerns glycogen synthase kinase-3 (GSK3A per assay name; protocol says GSK3B). Put plainly: GSK3 binders on small-molecule microarrays, primary screen, biochemical, small-molecule microarray, 635 nm fluorescence, GSK3A (AID 1103). Also: the record names both GSK3A and GSK3B. Particulars: small-molecule microarray binding, fluorescence 635 nm; higher = more signal.
In test [7] the target is Epidermal growth factor receptor (Homo sapiens) (UniProt P00533). The experiment in a line: EGFR binders on small-molecule microarrays, primary screen, biochemical, small-molecule microarray, 635 nm fluorescence (AID 1104).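 Also: score merges 667 nm emission intensity with spot signal to noise over triplicate slides.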 Particulars: EGFR binding, higher = more signal.
For test [8], the target named is Follistatin-related protein 3 (Homo sapiens) (UniProt O95633). The experiment in a line: FSTL3 binders on small-molecule microarrays, primary screen, biochemical, small-molecule microarray, 635 nm fluorescence (AID 1105).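 Also: score merges emission near 667 nm and signal to noise per printed spot across three slides.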 To be noted: FSTL3 binding, higher = more signal.
The target in test [9] is Dickkopf-related protein 1 (Homo sapiens) (UniProt O94907). Put plainly: DKK1 binders on small-molecule microarrays, primary screen, biochemical, small-molecule microarray, 635 nm fluorescence scan (AID 1106).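 Also: score merges emission near 667 nm with signal to noise over three replicate slides.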 Particulars: DKK1 binding, higher = more signal.
For test [10], the system named is Inhibin beta A chain (activin A). Put plainly: INHBA (activin A) binders on microarrays, primary screen, biochemical, small-molecule microarray, 635 nm fluorescence scan (AID 1107).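 Also: mouse activin A protein probed at 4.33 µg/mL on printed slides; score merges bound-protein fluorescence near 667 nm with spot signal-to-noise.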 To be noted: small-molecule microarray binding, higher = more signal.
In test [11] the test system is Human papillomavirus type 1a protein E7 (residues 44-93). Put plainly: HPV1a E7 fragment binders on microarrays, primary screen, biochemical, small-molecule microarray, residues 44-93, 635 nm fluorescence (AID 1108).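 Also: E7 fragment applied at 1 µg/mL in TBST for 1 h at 4 C; score combines spot fluorescence with its signal to noise ratio.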 To be noted: small-molecule microarray binding, fluorescence 635 nm; higher = more signal.
Test [12] can be described thus: modulators of HCV replicon luciferase signal, primary screen, HCV replication inhibitor project, Huh7 cells, luciferase reporter (AID 1109).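 Also: huh7 hepatoma cells harbouring a luciferase neomycin HCV replicon reporter; luciferase luminescence as measure of HCV replicon replication; test concentration not given here.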 To be noted: 48 h, higher = more signal. Background: A replicon is a self-replicating genome or part of one, used to study replication in cells.
For test [13], the target named is Left-right determination factor 2 (Homo sapiens) (UniProt O00292). Put plainly: LEFTY2 binders on small-molecule microarrays, primary screen, biochemical, small-molecule microarray, 635 nm fluorescence scan (AID 1110). Particulars: LEFTY2 binding, higher = more signal.
In test [14] the target is Calmodulin-1 (Homo sapiens) (UniProt P0DP23). The experiment in a line: CALM1 binders on microarrays, EGTA buffer, profiling panel, biochemical, small-molecule microarray, Cy5-labelled CALM1 (AID 1111).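 Also: labelled calmodulin applied in Tris saline Tween buffer holding calcium plus EGTA and DTT.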 Particulars: Cy5-CALM1 binding fluorescence, higher = more signal.
The target is the same in test [15]. Put plainly: calcium-bound CALM1 binders on microarrays, profiling panel, artefact control for SMM control-protein annotation, biochemical, small-molecule microarray, Cy5-labelled CALM1, plus calcium (AID 1112).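 Also: score merges spot fluorescence with signal to noise from triplicate slides.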 Particulars: Cy5-CALM1 binding fluorescence, higher = more signal.
Test [16] can be described thus: small-molecule microarray binders of probe aWnt5a, primary screen, biochemical, biotinylated probe, 635/667 nm fluorescence (AID 1113).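 Also: score merges 667 nm fluorescence intensity with signal-to-noise per printed feature.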 Particulars: higher = more signal.
Test [17] is described as follows: small-molecule microarray binders of probe aShh, primary screen, biochemical, biotinylated probe, 635/667 nm fluorescence (AID 1114).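 Also: probe is biotin-labelled aShh protein from a stem cell growth factor screen; measures binding of labelled protein to compounds printed on the slide; score merges feature fluorescence at 667 nm with signal-to-noise.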 Particulars: higher = more signal.
Test [18] is described as follows: small-molecule microarray binders of probe aNog, primary screen, biochemical, biotinylated probe, 635/667 nm fluorescence (AID 1115).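 Also: probe is biotinylated aNog protein used at 0.15 µg/mL for 1 h at 4 C; z-score combines 667 nm fluorescence of each spot with its signal to noise.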 To be noted: higher = more signal.
Test [19] deals with Torsin-1A-interacting protein 1 (Homo sapiens) (UniProt Q5JTV8). Put plainly: LAP1 binders from COS7 cell lysate, primary screen, small-molecule microarray, 635/667 nm fluorescence (AID 1116). Particulars: COS7-hLAP1 lysate binding, 635 nm fluorescence, higher = more signal.
The target of test [20] is Alpha-bungarotoxin (Bungarus multicinctus) (UniProt P60615). The experiment in a line: alpha-bungarotoxin binders on microarray, profiling panel, artefact control for SMM control protein annotation, biochemical, small-molecule microarray, Alexa647 label, 635/667 nm fluorescence (AID 1117). Particulars: alpha-BTX-A647 binding fluorescence, higher = more signal.

Active and inactive are the calls of the source.

Chain of Fibroblast growth factor 10 (Homo sapiens) (O15520 whole entry, looked up): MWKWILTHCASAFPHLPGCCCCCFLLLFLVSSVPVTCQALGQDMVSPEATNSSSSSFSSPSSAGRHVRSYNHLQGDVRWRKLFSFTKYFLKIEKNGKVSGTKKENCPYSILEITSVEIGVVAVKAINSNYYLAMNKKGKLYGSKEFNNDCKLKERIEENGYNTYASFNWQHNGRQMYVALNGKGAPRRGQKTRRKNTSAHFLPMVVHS
Chain of Left-right determination factor 2 (Homo sapiens) (O00292 whole entry, looked up): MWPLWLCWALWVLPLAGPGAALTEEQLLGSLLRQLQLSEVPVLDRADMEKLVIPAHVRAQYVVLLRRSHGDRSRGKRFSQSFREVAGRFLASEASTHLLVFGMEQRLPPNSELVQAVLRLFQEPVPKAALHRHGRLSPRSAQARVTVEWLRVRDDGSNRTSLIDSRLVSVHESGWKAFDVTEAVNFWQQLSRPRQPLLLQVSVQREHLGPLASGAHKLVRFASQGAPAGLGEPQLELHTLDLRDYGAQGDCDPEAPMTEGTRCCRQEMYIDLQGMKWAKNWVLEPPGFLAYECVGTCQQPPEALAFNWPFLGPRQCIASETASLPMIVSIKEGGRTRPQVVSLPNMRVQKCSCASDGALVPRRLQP
Chain of Follistatin-related protein 3 (Homo sapiens) (O95633 whole entry, looked up): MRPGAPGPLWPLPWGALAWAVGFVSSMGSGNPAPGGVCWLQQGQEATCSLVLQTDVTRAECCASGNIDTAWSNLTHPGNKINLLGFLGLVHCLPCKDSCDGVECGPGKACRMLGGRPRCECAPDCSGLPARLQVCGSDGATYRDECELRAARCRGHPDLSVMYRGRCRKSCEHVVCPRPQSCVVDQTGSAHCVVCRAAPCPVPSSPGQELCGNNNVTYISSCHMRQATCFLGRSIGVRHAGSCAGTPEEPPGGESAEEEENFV
Chain of Alpha-bungarotoxin (Bungarus multicinctus) (P60615 whole entry, looked up): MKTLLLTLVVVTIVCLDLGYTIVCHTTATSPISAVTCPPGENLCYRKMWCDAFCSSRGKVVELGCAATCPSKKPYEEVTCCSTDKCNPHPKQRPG
Chain of Dickkopf-related protein 1 (Homo sapiens) (O94907 whole entry, looked up): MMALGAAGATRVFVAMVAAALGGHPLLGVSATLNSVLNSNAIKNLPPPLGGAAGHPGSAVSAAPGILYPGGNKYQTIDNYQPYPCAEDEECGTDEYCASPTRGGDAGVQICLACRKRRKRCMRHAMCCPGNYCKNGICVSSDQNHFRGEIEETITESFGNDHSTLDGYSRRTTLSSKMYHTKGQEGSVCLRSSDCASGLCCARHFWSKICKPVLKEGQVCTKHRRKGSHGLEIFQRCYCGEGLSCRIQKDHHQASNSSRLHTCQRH
Chain of Torsin-1A-interacting protein 1 (Homo sapiens) (Q5JTV8 whole entry, looked up): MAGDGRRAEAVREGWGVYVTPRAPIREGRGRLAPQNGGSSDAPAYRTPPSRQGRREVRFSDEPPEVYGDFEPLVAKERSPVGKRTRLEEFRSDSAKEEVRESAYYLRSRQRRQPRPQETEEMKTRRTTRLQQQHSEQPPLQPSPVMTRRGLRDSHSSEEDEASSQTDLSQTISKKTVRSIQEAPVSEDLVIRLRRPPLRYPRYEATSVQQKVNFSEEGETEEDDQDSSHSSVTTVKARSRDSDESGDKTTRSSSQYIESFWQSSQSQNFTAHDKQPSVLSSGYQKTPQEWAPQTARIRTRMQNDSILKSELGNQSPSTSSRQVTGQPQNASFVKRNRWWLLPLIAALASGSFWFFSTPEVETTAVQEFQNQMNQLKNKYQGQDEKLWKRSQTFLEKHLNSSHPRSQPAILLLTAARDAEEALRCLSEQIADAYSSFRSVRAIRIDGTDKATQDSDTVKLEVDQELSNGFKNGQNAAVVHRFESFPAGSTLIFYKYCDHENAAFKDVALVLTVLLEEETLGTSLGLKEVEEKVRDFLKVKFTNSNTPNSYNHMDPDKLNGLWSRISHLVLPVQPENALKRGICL
Chain of Epidermal growth factor receptor (Homo sapiens) (P00533 whole entry, looked up): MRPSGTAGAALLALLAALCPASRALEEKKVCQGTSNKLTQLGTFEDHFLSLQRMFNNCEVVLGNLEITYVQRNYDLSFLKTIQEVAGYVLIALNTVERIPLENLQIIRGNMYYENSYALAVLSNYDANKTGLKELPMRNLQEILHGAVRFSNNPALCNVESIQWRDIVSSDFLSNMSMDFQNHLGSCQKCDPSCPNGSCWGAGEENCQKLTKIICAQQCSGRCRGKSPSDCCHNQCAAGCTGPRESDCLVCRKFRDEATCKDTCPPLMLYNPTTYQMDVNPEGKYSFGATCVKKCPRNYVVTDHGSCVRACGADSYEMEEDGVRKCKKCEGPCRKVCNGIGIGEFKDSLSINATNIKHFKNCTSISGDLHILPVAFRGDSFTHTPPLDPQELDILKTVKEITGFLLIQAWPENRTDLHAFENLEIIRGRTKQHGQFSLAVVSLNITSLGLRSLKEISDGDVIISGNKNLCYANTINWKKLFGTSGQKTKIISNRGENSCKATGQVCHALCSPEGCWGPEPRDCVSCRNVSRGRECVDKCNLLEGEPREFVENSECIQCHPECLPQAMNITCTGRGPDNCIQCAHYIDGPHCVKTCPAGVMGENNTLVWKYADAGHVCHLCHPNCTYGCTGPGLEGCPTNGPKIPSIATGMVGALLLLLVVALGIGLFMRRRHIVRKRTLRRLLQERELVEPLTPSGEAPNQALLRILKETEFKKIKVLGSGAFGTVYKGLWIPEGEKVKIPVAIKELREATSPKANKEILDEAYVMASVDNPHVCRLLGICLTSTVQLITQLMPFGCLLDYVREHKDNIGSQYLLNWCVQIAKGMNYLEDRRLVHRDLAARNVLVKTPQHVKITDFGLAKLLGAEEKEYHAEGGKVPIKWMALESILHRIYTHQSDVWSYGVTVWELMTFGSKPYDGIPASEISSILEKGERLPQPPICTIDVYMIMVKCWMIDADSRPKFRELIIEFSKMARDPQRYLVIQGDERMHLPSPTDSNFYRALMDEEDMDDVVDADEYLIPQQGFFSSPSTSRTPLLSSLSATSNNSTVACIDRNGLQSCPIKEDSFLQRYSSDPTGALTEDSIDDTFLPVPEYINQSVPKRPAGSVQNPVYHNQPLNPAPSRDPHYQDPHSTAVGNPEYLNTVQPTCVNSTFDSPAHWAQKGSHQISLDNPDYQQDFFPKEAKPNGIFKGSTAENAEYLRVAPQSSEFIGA

For `CON=C(C)CCN1CCc2nc(-c3ccccc3)c(-c3ccccc3)cc2C1`, the composite z-score was 0.689 in test [1]; -0.104 in test [2]; 0.173 in [3]; -0.0075 in test [5]; -0.478 in test [6]; 0.629 in test [7]. Also, the composite z-score in test [8] is 0.272; in [9], 0.468; in test [10] it was 1.25; in test [11] it was -0.539; in test [13] it was -0.117; in [14] it was 0.709. For the same compound, the composite z-score in test [15] is 0.0504; in test [16], -0.219; in [17], -0.0011; in [18], 0.107; in [19], 0.0735; in test [20], -0.107. The z-score was -0.316 (inactive) in [4] and -4.3 in [12].
Turning to `CC1(C)O[C@H]2O[C@H]([C@H](O)CON=C3[C@H]4CCn5c(=O)n(-c6ccccc6)c(=O)n5[C@H]4[C@H](O)[C@@H]4O[C@H]34)[C@H](O)[C@H]2O1`, the composite z-score was 0.378 in test [1]; -0.179 in test [2]; -0.181 in test [3]; 0.174 in test [5]; 0.085 in test [6]; 0.249 in [7]. The composite z-score is 0.422 in test [8]; 0.0043 in test [9]; 0.695 in [10]; -1.32 in test [11]; 0.257 in test [13]; 0.759 in test [14]. Also, the composite z-score is 0.118 in test [15]; -0.0748 in [16]; -0.501 in [17]; 0.222 in test [18]; -0.144 in test [19]; 0.168 in test [20]. The z-score in [4] was 0.407 (inactive); in test [12], -0.0374.
Consider `CC(C)=NO[C@@H](C)c1cn([C@H](CO)Cc2ccccc2)nn1`, for which the composite z-score in [1] was 0.8; in [2], 0.0454; in [3], -0.832; in test [5], 0.393; in test [6], 0.523; in test [7], 0.303. The composite z-score in test [8] is 0.345; in test [9], 0.27; in test [10], 0.111; in test [11], 0.833; in test [13], 0.802; in test [14], -0.03. Moreover, the composite z-score in test [15] was -0.408; in test [16], 0.0044; in test [17], -0.0794; in [18], -0.35; in [19], 0.541; in test [20] it was 0.392. Moreover, the z-score in test [4] is -0.937 (inactive); in [12], 1.13.
Regarding `CON=C(C)CCN1CCCCc2nc(C)c(C)cc21`, the composite z-score in [1] is 0.636; in test [2], -0.144; in test [3], -0.0831; in [5], 0.443; in [6], 0.213; in test [7], 0.657. For the same compound, the composite z-score was 0.507 in [8]; 0.881 in test [9]; 1.52 in test [10]; -0.111 in test [11]; 0.679 in [13]; -0.327 in [14]. In addition, the composite z-score in [15] is -0.817; in [16] it was 0.11; in test [17], -0.147; in test [18] it was -0.337; in [19], 0.445; in test [20] it was -0.0996. Besides, the z-score in [4] was 0.248 (inactive); in [12], -0.319.
On to `O=C1[C@H]2[C@H]3[C@H](O)[C@H](O)CC(=NOC[C@@H](O)COCc4ccco4)[C@@H]3CC[C@H]2C(=O)N1Cc1ccccc1`, for which the composite z-score in test [1] is -0.422; in [2] it was -0.316; in [3], -0.611; in [5] it was 0.146; in [6], 1.34; in test [7] it was 0.603. For the same compound, the composite z-score is 1.51 in test [8]; 0.833 in [9]; 1.34 in test [10]; 1.48 in test [11]; 1.19 in [13]; -0.754 in test [14]. For the same compound, the composite z-score in test [15] is -1.55; in [16] it was -0.152; in [17], -0.0866; in test [18], -0.529; in test [19], 0.77; in test [20], 0.238. Besides, the z-score in test [4] is -0.153 (inactive); in test [12], -0.114.
For `CCCCOC(OCCCC)C(O)CSc1ccc2ccccc2c1` (stereo not given), the composite z-score in test [1] is 0.302; in test [2] it was 0.166; in test [3] it was -0.392; in [5], 0.379; in test [6] it was 0.68; in test [7] it was 0.549. Also, the composite z-score was 0.589 in test [8]; 0.486 in test [9]; 0.251 in test [10]; 0.711 in test [11]; 0.64 in test [13]; -0.24 in test [14]. The composite z-score in [15] was -0.19; in test [16] it was -0.0441; in [17] it was 0.171; in test [18], -0.0281; in [19] it was 0.506; in test [20] it was 0.086. The z-score in test [4] was -0.0185 (inactive); in test [12], 0.0395.

These data come from PubChem BioAssay.
